Results reported in PubChem BioAssay (NCATS).
Records with an inconclusive call do not appear. A call without a number means that no potency is given here. Active and inactive are the calls of the source. The call rests on the fitted dose curve; in most records, active means well fitted inhibition curve with a large enough effect; inconclusive means small, poorly fitted or top-dose-only effect; inactive means flat fitted curve, though single readings scatter.

Molecular target: Calcium and integrin-binding protein 1 (Homo sapiens) (UniProt Q99828)
Sequence (Q99828 whole entry, looked up): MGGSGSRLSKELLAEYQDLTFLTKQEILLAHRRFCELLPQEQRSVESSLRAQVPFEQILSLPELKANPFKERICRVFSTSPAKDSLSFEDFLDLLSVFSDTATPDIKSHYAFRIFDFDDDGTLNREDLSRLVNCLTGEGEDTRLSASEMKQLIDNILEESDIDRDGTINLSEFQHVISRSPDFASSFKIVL
Assay: Primary qHTS for Identification of Calcium Integrin Binding Protein 1 (CIB1) Competitor (AID 1508620);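 further: GST tagged CIB1 binding a fluorescein labelled alphaIIb integrin peptide tracer; top concentration of the series differs between compounds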
Conditions: CIB1-GST / FITC-alphaIIb peptide fluorescence polarization; series mostly up to 114 µM
Procedure, shortened: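 Fluorescence polarization competition: CIB1-GST (1 uM final) preincubated with compound 15 min at room temperature, then FITC-labeled alphaIIb peptide (100 nM final) added for another 15 min. Polarization read at Ex 480/Em 540.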

Row | SMILES | Potency | activity change, negative = inhibition
1 | C=C[C@@]12COC(=O)C(=C)C1[C@@H](O)[C@H](C(=C)C(=O)OC)[C@@H](OC(=O)C(=C)CO)C2 (stereo partly drawn) | inactive | 
2 | C[C@@H]1O[C@@H](O[C@H]2[C@@H](OC(=O)[C@]34CCC(C)(C)CC3C3=CCC5[C@@]6(C)C[C@H](O)[C@H](O[C@@H]7O[C@H](C(=O)O)[C@@H](O)[C@H](O)[C@H]7O)[C@@](C)(C(=O)O)C6CC[C@@]5(C)[C@]3(C)CC4)OC[C@H](O)[C@@H]2O)[C@H](O)[C@H](O)[C@H]1O[C@@H]1OC[C@@H](O)[C@H](O)[C@H]1O (stereo partly drawn) | inactive | 
3 | CC1=CC(=O)CC(C)(C)[C@@]1(O)CC[C@@H](C)O[C@@H]1O[C@H](CO)[C@@H](O)[C@H](O)[C@H]1O | inactive | 
4 | COC(=O)CCc1cc2ccoc2c(OC)c1O[C@@H]1O[C@H](CO)[C@@H](O)[C@H](O)[C@H]1O | inactive | 
5 | C=C[C@H]1[C@H](O[C@@H]2O[C@H](CO)[C@@H](O)[C@H](O)[C@H]2O)OC=C(C(=O)OC)[C@H]1CC(=O)O | inactive | 
6 | C=CC1(C)C=C2CCC3C(C)(C)C(O[C@@H]4O[C@@H](CO)[C@H](O)[C@H]4O)CCC3(C)C2CC1O[C@@H]1O[C@H](C)[C@H](O)[C@H](O)[C@H]1O (stereo partly drawn) | inactive | 
7 | CC(=O)C1=CCC2C3CCC4CC(O[C@@H]5O[C@H](CO)[C@@H](O[C@@H]6O[C@@H](C)[C@H](O)[C@@H](O)[C@H]6O)[C@H](O)[C@H]5O[C@@H]5O[C@H](CO)[C@@H](O)[C@H](O)[C@H]5O)CCC4(C)C3CCC12C (stereo partly drawn) | inactive | 
8 | C=C1C[C@@]23CCC4[C@@](C)(CCC[C@@]4(C)C(=O)OC)C2CC[C@@H]1C3 (stereo partly drawn) | inactive | 
9 | C=C(C(=O)O)[C@H]1C[C@]2(C)[C@@H](O)CC[C@]23O[C@H]1C[C@@H]3C | inactive | 
10 | CC(=O)O[C@H]1C[C@@](O)(C(C)C)C2[C@@H](OC(=O)c3ccc(O)cc3)C[C@@]3(C)O[C@H]3C[C@]21C (stereo partly drawn) | inactive | 
11 | C[C@H](N)C(=O)N[C@@H](Cc1ccc(O)cc1)C(=O)N1CCC[C@H]1C(=O)NCC(=O)N[C@@H](CCCCN)C(=O)N[C@@H](Cc1ccccc1)C(N)=O | inactive | 
12 | CCn1cc(NC(=S)Nc2cc(Cl)ccc2OC)c(C(N)=O)n1 | inactive | 
13 | CO[C@H]1/C=C/C=C/C=C/C[C@H](OC(=O)[C@@H](C)NC(=O)C2CCCCC2)[C@H](C)[C@@H](O)/C(C)=C/CCc2cc(O)cc(c2)NC(=O)C1 | inactive | 
14 | C=CC(C)(C)C12C=C(OC)C(=O)N3C(C(C)C)C(=O)NC31N(OC)c1ccccc12 (stereo not drawn) | inactive | 
15 | O=C(O)Cc1cn(C2OCC(O)C(O)C2O[C@@H]2O[C@H](CO)[C@@H](O)[C@H](O)[C@H]2O)c2ccccc12 (stereo partly drawn) | inactive | 
16 | CC1CCC2C(C)(C)[C@@H](O)CC[C@]2(C)C12Cc1c(O)cc3c(c1O2)CN(C(CCC(=O)O)C(=O)O)C3=O (stereo partly drawn) | inactive | 
17 | CC(C)(O)c1ccc2c(c1)C(O)C[C@H]1[C@](C)(C(=O)O)CCC[C@]21C (stereo partly drawn) | inactive | 
18 | COC(=O)[C@@H](O)[C@H]1[C@@]2(C)CC3(O)[C@@H](C(=O)[C@H]2O)[C@]24O[C@]25CC(=O)O[C@@H](c2ccoc2)[C@]5(C)CCC4[C@]13C (stereo partly drawn) | inactive | 
19 | CC1(C)CC2=C3C=CC4C5(C)CCC(O)C(C)(C)C5CCC4(C)C3(C)CCC2(C)C(O)C1 (stereo not drawn) | inactive | 

Row | SMILES | Potency | activity change, negative = inhibition
20 | CC(=O)N1CCc2ccc(O)c(OC3OC(COC4OCC(O)(CO)C4O)C(O)C(O)C3O)c2C1Cc1ccc(O)cc1 (stereo not drawn) | inactive | 
21 | COc1c2c(c(C)c3c1C(=O)OC3)OC1(C)CC(O)C34OC(OC)(CC(OC(C)=O)C3(C)C1C2)OC4(C)C (stereo not drawn) | inactive | 
22 | CC1(C)CC[C@]2(C(=O)O)CC[C@]3(C)C(=CCC4[C@@]5(C)CC[C@H](O[C@@H]6O[C@H](C(=O)O)[C@@H](O[C@@H]7OC[C@@H](O)[C@H](O)[C@H]7O)[C@H](O)[C@H]6O)C(C)(C)C5CC[C@]43C)C2C1O (stereo partly drawn) | inactive | 
23 | CC1(C)CC[C@]2(C(=O)O)CC[C@]3(C)C(=CCC4[C@@]5(C)C[C@@H](O)[C@H](O)C(C)(C)C5CC[C@]43C)C2C1 (stereo partly drawn) | inactive | 
24 | C=C1CN(Cc2ccc(C(=O)Nc3ccccc3N)cc2)C(=O)c2ccccc21 | inactive | 
25 | CC(=O)OC1C(=O)C2(C)C(O)CC3OCC3(OC(C)=O)C2C(OC(=O)c2ccccc2)C2(O)CC(OC(=O)C(O)C(NC(=O)c3ccccc3)c3ccccc3)C(C)=C1C2(C)C (stereo not drawn) | inactive | 
26 | O=C(O)/C=C/c1ccc(O)c(O[C@@H]2O[C@H](CO)[C@@H](O)[C@H](O)[C@H]2O)c1 | inactive | 
27 | C=C1CC2C(C)(CCC(=O)O)C(C(C)(C)O)CCC2(C)C2C(=O)OC(C)(C(=O)OC)C(=O)C12C (stereo not drawn) | inactive | 
28 | C[C@@H]1C(=O)O[C@H]2C[C@]34[C@H]5C[C@@H](C(C)(C)C)[C@]36[C@@H](OC(=O)[C@H]6O)O[C@]4(C(=O)O5)[C@]21O | inactive | 
29 | COC(=O)C12C(=O)C(C)=C(O)C1(C)C(C)=CC1C3(CO)CCC(O)C(C)(C)C3CCC12C (stereo not drawn) | inactive | 
30 | CC1(C(=O)O)CCCC2(C)C3=CCC4CC3(CCC12)CC4CO (stereo not drawn) | inactive | 
31 | C=C1CCC2C(C)(C(=O)O)CCCC2(C)C1CCC(C)CC(=O)O (stereo not drawn) | inactive | 
32 | CC(=O)O[C@@H]1[C@@H](CO)O[C@@](CO)(O[C@H]2O[C@H](COC(=O)/C=C/c3ccccc3)[C@@H](O)[C@H](O)[C@H]2O)[C@H]1O | inactive | 
33 | CC1OC(OC2C(CO)OC(OCC3OC(OC(=O)C45CCC(C)(C)CC4C4=CCC6C7(C)CCC(OC8OC(CO)C(O)C(OC9OC(CO)C(O)C(O)C9O)C8O)C(C)(C)C7CCC6(C)C4(C)CC5)C(O)C(O)C3O)C(O)C2O)C(O)C(O)C1OC1OC(CO)C(O)C(O)C1O (stereo not drawn) |  | -4.16% [at 12.4 µM] (inactive)
34 | C/C(=C\CCC(C)CCO)C(=O)O[C@@H]1[C@@H](O)[C@H](OC2OC=C(C(=O)O)C3CCC(C)(O)C23)O[C@H](CO)[C@H]1O (stereo partly drawn) | inactive | 
35 | COc1ccc(CC2C(=O)NC(C)C(=O)N(C)C3Cc4ccc(cc4)Oc4cc(ccc4OC4OC(CO)C(O)C(O)C4O)CC(C(=O)NC(C)C(=O)NC(C)C(=O)N2C)N(C)C3=O)cc1 (stereo not drawn) | inactive | 
36 | C=C1CC[C@@H]2[C@](C)(CO[C@@H]3O[C@H](CO)[C@@H](O)[C@H](O)[C@H]3O)[C@H](O)CC[C@@]2(C)[C@@H]1C/C=C1/C(=O)OC[C@H]1O | inactive | 
37 | CC(C)CC1NC(=O)C2CC3(O)c4ccccc4NC3N2C1=O (stereo not drawn) | inactive | 
38 | CC(C)C[C@H](CC(=O)NO)C(=O)N[C@@H](Cc1ccc2ccccc2c1)C(=O)N[C@@H](C)C(=O)NCCN | inactive | 
